Only some compounds are listed: those with a hit (about 13% of all), similar ones and a draw of the others.
USP28 inh – inhibitors of human USP28 deubiquitinase; 47,000 compounds, 3% hits; inhibition, % at 25 µM; purified USP28, Ub-rhodamine cleavage fluorescence, 30 min
USP30 inh – inhibitors of human USP30 deubiquitinase. Q70CQ3. purified USP30, Ub-rhodamine cleavage fluorescence. inhibition, % at 25 µM. 47,000 compounds, 5.3% hits
Target sequence (Q70CQ3 whole entry, looked up): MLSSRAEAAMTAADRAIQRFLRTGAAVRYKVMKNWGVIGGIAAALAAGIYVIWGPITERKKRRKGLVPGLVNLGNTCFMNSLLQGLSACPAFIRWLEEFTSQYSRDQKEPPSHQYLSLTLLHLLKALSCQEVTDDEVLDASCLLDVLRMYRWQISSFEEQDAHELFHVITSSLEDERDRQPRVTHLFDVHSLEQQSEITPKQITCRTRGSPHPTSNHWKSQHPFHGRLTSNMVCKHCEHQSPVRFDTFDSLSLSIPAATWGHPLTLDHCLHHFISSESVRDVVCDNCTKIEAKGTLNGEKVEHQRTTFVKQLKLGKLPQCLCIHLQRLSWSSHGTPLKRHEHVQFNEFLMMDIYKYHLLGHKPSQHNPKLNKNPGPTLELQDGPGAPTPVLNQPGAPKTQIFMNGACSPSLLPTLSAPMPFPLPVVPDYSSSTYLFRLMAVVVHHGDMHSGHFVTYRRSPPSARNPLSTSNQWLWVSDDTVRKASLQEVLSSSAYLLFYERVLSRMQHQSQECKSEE
USP8 inh – blocks human USP8 ubiquitin-rhodamine cleavage | purified USP8, Ub-rhodamine cleavage fluorescence, 30 min | inhibition, % at 20 µM | 47,000 compounds, 4.2% hits | AID 1645853
USP10 block – blocks human USP10 ubiquitin-rhodamine cleavage; Q14694; inhibition, % at 20 µM; 47,000 compounds, 1.1% hits; purified USP10, Ub-rhodamine fluorescence, 60 min; AID 1645856
USP17 block – inhibitors of human USP17 deubiquitinase | A8MUK1 | purified USP17, Ub-rhodamine cleavage fluorescence, 3 h | inhibition, % at 50 µM | 47,000 compounds, 6.5% hits
Each line names hits and unclear results; the compound was inactive in the other large screens. Rule as the data show it: active = inhibition above about 30%; inactive = the rest.

O=C(Cc1ccc(F)cc1)N1CCN(C(=O)c2cc(-c3ccccn3)n[nH]2)CC1	none
CCc1ccc2ncc(S(=O)(=O)c3ccccc3)c(N3CCCC3)c2c1	USP8 inh 36
CCOc1ccccc1NC(=O)c1ccc(-n2nnnc2SC)cc1	none
CC(C)[C@H](NC(=O)C1CCN(C(=O)[C@@H](N)Cc2ccccc2)CC1)C(=O)NCc1ccc(F)cc1	none
Cc1cccc(O)c1C(=O)O[C@H](C)c1cccc2nc3c(C(=O)O)cccc3nc12	USP17 block 38
Cc1cccc(-n2nnc3c(=O)n(CC(=O)Nc4ccc5c(c4)OCCO5)cnc32)c1	none
COc1ccc(C(=O)c2c[nH]c3ccccc3c2=O)cc1	USP17 block 32 (no result: USP28 inh, USP30 inh)
CCc1nn2c(S(=O)(=O)N3CCN(c4ccccc4)CC3)c(C)nc2s1	USP30 inh 39
CC(=O)c1ccc(NC(=O)c2ccc3c(c2)CC(c2ccc(Cl)cc2)OC3=O)cc1 (stereo unspecified)	none
Cc1nc(N2CCCC2=O)sc1C(=O)N1CCN(c2ccc(F)cc2)CC1	none
O=C1N[C@@H](Cc2ccccc2)C(=O)N2[C@H]3Nc4ccccc4[C@@]3([C@]34C[C@H]5C(=O)N[C@@H](Cc6ccccc6)C(=O)N5[C@H]3Nc3ccccc34)C[C@@H]12	USP30 inh 49, USP17 block 53
C=CC(C)(C)c1[nH]c2ccccc2c1/C=c1/[nH]c(=O)c2n(c1=O)CCC=2	none
O=C(COc1nsnc1N1CCOCC1)Nc1ccccc1F	none
Cc1noc2c1C(c1ccc(O)cc1)C1=C(CC(c3ccc(O)cc3)CC1=O)N2 (stereo unspecified)	none
CC1c2cc3c(cc2CCN1CC(=O)Nc1cc(Cl)ccc1-n1cncn1)OCCCO3 (stereo unspecified)	USP8 inh 47
Cc1cc(N2CCN(c3ncccn3)CC2)nc2ccc(NC(=O)c3cccnc3)cc12	USP17 block 35
O=S(=O)(c1cccc2cccnc12)N1CCc2nc3ncc(Cl)cc3cc2C1	none
Cc1noc(-c2ccc(N3CCCC(C(=O)Nc4cccc(F)c4C)C3)nc2)n1 (stereo unspecified)	none
O=C1N(CC2CC2)CCN1c1ccc2c(c1)CCC2	USP28 inh 34
Clc1ccc2oc3c(N4CCCC4)ncnc3c2c1	none
Cc1ccccc1NC(=O)Cn1c(C)ncc(-c2nc(-c3ccccc3)cs2)c1=O	none
O=C(COc1ccc(F)cc1)NCc1csc(-c2ccccc2)n1	none
Cc1nc(N2CCN(CCO)CC2)nc2c1C(=O)CC(/C=C/c1ccccc1)C2 (stereo unspecified)	none
COc1ccccc1NS(=O)(=O)c1ccc2oc(SCC(=O)N3CCc4ccccc4C3)nc2c1	none
CC(C)Nc1ncnc2c1c(C(=O)N1CCOCC1)c1ccccn12	none
COc1ccccc1CNC(=O)c1ccccc1OCc1ccccc1Cl	USP30 inh 32
Cc1ccc(-n2c(-c3cccs3)cn3c4c(=O)n(C)c(=O)n(C)c4nc23)cc1	USP17 block 36
Cc1ccc(C)c(NC(=O)CC23CC4CC(C2)CC(n2nnc(C)n2)(C4)C3)c1	none
O=C(NCc1ccccn1)c1ccc(-c2ccc(N3CCSCC3)nc2)cc1	USP28 inh 33, USP30 inh 82, USP17 block 60
CN1CCN(c2cc(-n3nc(C(F)(F)F)cc3-c3ccccc3)ncn2)CC1	none
CCC(=O)Nc1nc2cc(NC(=O)Nc3ccccc3Cl)ccc2s1	USP8 inh 33
Cc1ccc(C(=O)c2cn(CC(=O)Nc3ccc4c(c3)OCO4)c3ccccc3c2=O)cc1	USP30 inh 79.5, USP8 inh 90.1, USP10 block 57.4, USP17 block 84.9
COc1ccc(/C=C/C(=O)Nc2ccc3nc(N4CCN(c5ncccn5)CC4)cc(C)c3c2)cc1	USP8 inh 88, USP17 block 43
O=C(NCC(=O)N1CCc2[nH]c3ccccc3c2C1)c1ccc(F)cc1	none
O=S(=O)(NC1CC1)c1ccc(S(=O)(=O)N2CCN3CCCC3C2)cc1 (stereo unspecified)	none
CCN1CCN(C(=O)c2ccc3c(c2)NC(=O)C2CCCCN32)CC1 (stereo unspecified)	none
Cc1cccc(NC(=O)c2nn(C)c3ccccc3c2=O)c1	USP30 inh 37, USP17 block 64
O=C(Nc1ccc(F)cc1F)c1cnn2cc(Br)cnc12	none
COc1ccc(NC(=O)c2ccc(-n3nnnc3SC)cc2)cc1Cl	none
Cn1c(=O)c2c(-c3ccncc3)cc(-c3ccccc3)nc2n(C)c1=O	none
Cn1nc(Cl)c(Cl)c1Oc1ccc(S(=O)(=O)Nc2ccc(Oc3ccc(C(F)(F)F)cn3)c(Cl)c2)cc1	USP10 block 69
COc1ccc(CC(=O)Nc2ccc3nc(N4CCOCC4)cc(C)c3c2)cc1	USP30 inh 38, USP17 block 53
Cc1nc(C2CCNCC2)nc2c1CC(=O)N2CCc1ccccc1	none
O=C(CSc1nnc(C2CC2)n1-c1ccccc1)c1ccc(F)c(F)c1	USP30 inh 32.2
Cc1cccc(NC(=O)c2cn(CC(=O)NC3CCCC3)c3nc(C)ccc3c2=O)c1	USP17 block 48
O=C(O)CCNC(=O)C1CCC(Cn2cnc3ccccc3c2=O)CC1 (stereo unspecified)	none
CC(C)Nc1ncnc2c1c(C(=O)N1CCN(C)CC1)c1ccccn12	none
COc1ccc(CCC(=O)Nc2ccc3c(c2)Sc2ncccc2C(=O)N3C)cc1	USP28 inh 55
CCOc1ccccc1-c1noc(Cn2c(=O)[nH]c3cc4c(cc3c2=O)OCO4)n1	none
Fc1ccc(-c2cc(C(F)(F)F)nc(-n3nnc4ccccc43)n2)cc1	none
CCCc1noc(-c2ccnc(-n3ncc(C(=O)N4CCCC4)c3C)c2)n1	none
O=C1c2c(O)c(Cl)cc3c2[C@@]2(Oc4ccc(O)c5c4[C@]3(O2)[C@@H]2O[C@@H]2C5=O)[C@@H]2O[C@H]12	USP28 inh 90.2, USP30 inh 44.1, USP10 block 39.9, USP17 block 80.1
COc1ccccc1Cc1nc(-c2cn(Cc3ccccc3)nn2)no1	none
Cc1ccc(C(=O)NCC(=O)Nc2nc3ccccc3[nH]2)c(C)c1	USP17 block 57
CCOC(=O)c1ccc(NC(=O)COc2cccc3c2CCN(Cc2cccnc2)C3=O)cc1	USP28 inh 32
Cc1ccc(NC(=O)CC(c2ccc(F)cc2)N2Cc3ccccc3C2=O)nc1 (stereo unspecified)	none
O=C(c1ccccc1NS(=O)(=O)c1ccc(Cl)cc1)N1CCC(c2nc(-c3ccncc3)no2)CC1	none
COCCN1C(=O)C[C@@H]2[C@H]1CCN2C(=O)c1ccc2ccccc2n1	none
Cc1cc2cc(CCNC(=O)c3ccc(F)cc3)c(=O)[nH]c2cc1C	none
Cc1ccc(OCc2nc(CC(=O)N(C)C3CCS(=O)(=O)C3)cs2)cc1 (stereo unspecified)	none
CCCCN1CCN(c2ccc3c(c2)CCC3)C1=O	none
N#Cc1cccc(C(=O)Nc2cnc(N3CCOCC3)nc2)c1	none
COc1cc(N)c(Cl)cc1C(=O)OCC(=O)NCc1ccc2c(c1)OCO2	none
Cc1cc2c3c([nH]c2cc1S(=O)(=O)N(C)C1CCCCC1)CCCC3=O	USP17 block 49
CN1[C@@H](CCC(=O)N2CCC(O)CC2)CNC(=O)[C@@H]2[C@H]1CCN2Cc1ncc[nH]1	none
CC(NC(=O)[C@H](NC(=O)C1CCN(C(=O)[C@H](N)Cc2ccccc2)CC1)C(C)C)c1ccccc1 (stereo partly specified)	USP30 inh 30.6
O=C(CN1CCCN(Cc2ccccc2)S1(=O)=O)Nc1ccc(F)cc1	USP30 inh 33.0

High-throughput results from PubChem.
